Assay results reported in PubChem BioAssay (NCATS).
Records with an inconclusive call do not appear. Activity calls are given as the source filed them. Calls come from the whole dose curve; as a rule, active = well fitted inhibition curve with a large enough effect; inconclusive = small, poorly fitted or top-dose-only effect; inactive = flat fitted curve, though single readings scatter.

Molecular target: Calcium and integrin-binding protein 1 (Homo sapiens) (UniProt Q99828)
Experiment: Primary qHTS for Identification of Calcium Integrin Binding Protein 1 (CIB1) Competitor (AID 1508620);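 note: GST tagged CIB1 binding a fluorescein labelled alphaIIb integrin peptide tracer; top concentration of the series differs between compounds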
Details: CIB1-GST / FITC-alphaIIb peptide fluorescence polarization; series mostly up to 114 µM; activity change, negative = inhibition: at the top concentration
Outline: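 Fluorescence polarization competition: CIB1-GST (1 uM final) preincubated with compound 15 min at room temperature, then FITC-labeled alphaIIb peptide (100 nM final) added for another 15 min. Polarization read at Ex 480/Em 540.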
% is set by controls: 0 for no effect and ±100 for the full control effect.

Chain of Calcium and integrin-binding protein 1 (Homo sapiens) (Q99828 whole entry, looked up): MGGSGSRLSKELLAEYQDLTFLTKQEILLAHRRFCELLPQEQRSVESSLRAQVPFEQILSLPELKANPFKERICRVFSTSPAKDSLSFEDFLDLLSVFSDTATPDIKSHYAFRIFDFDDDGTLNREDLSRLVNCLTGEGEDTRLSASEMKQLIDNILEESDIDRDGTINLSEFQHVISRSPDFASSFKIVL

SMILES	activity change, negative = inhibition	Potency
COc1cccc(Nc2nc(C#N)nc(NC3CCCC3)n2)c1	-3.51% (inactive)	–
COc1ccc(C(=O)OCC#CCSc2nnc(-c3cccc4ccccc34)o2)cc1	-0.271% (inactive)	–
CC(C)(C)OC(=O)NCC(=O)NNC(=O)c1cc2ccccc2[nH]1	-2.65% (inactive)	–
CC(=O)Nc1oc(-c2cccc3ccccc23)nc1C#N	-3.59% (inactive)	–
O=S(=O)(Nc1ccccc1F)c1ccc(O)c2ncccc12	-6.54% (inactive)	–
O=C(Nc1ccc2ccccc2c1)Nc1nnc(-c2ccc(O)cc2)s1	1.92% (inactive)	–
O=C(CNC(=O)c1ccccc1)OC(Cc1ccccc1)C(=O)Nc1cc(C(F)(F)F)ccc1Cl (stereo not given)	1.53% (inactive)	–
Cc1cn([C@H]2C[C@H](N[S+](=O)([O-])Cc3ccccc3)[C@@H](CO)O2)c(=O)[nH]c1=O	2.77% (inactive)	–
COc1cc(O)c(C(CC(=O)N2CCC(c3ccccc3)CC2)c2ccc(C)cc2)c(OC)c1 (stereo not given)	1.38% [at 228 µM] (inactive)	–
N#Cc1nc(Nc2cccc3ccccc23)nc(NC2CCCC2)n1	6.46% (inactive)	–
CC(O)c1cc2c(s1)c1cnn(Cc3ccccc3F)c(=O)c1n2C (stereo not given)	-0.526% (inactive)	–
Cc1cc(C)n2ncc(C(=O)Nc3ccc4c(c3)OCO4)c2n1	-1.23% (inactive)	–
O=C1CCCC2=C1C(c1[nH]ncc1Cl)N=C(Nc1ccccn1)N2 (stereo not given)	-6.41% (inactive)	–
O=C(NC1CCCc2c1cnn2-c1ccc(F)cc1F)c1cnon1 (stereo not given)	-2.39% (inactive)	–
COc1cccc(CNc2ccc(S(=O)(=O)Nc3ccc(N4CCNCC4)cc3)cc2)c1O	-3.5% (inactive)	–
CCOC(=O)C1CCN(C(=O)C2(NC(=O)Nc3ccccc3Cl)CCC2)CC1	-2.76% (inactive)	–
O=C1CCCC2=C1C(c1[nH]ncc1Cl)N=C(Nc1nc3cc([S+](=O)([O-])N4CCCC4)ccc3o1)N2 (stereo not given)	4.75% (inactive)	–
CC(=O)Nc1sc2c(c1Br)CCNC2	0.502% (inactive)	–
Cc1noc(-c2sc3c(c2-c2nc4ccccc4s2)CCNC3)n1	-0.415% (inactive)	–
Cc1ccc(-c2ccnc(N3CCC(C(N)=O)CC3)n2)cc1	-1.39% (inactive)	–

SMILES	activity change, negative = inhibition	Potency
Cc1ccc(OCCn2c(CCNC(=O)c3ccccc3C)nc3ccccc32)cc1	11.2% (inactive)	–
C=CCNc1oc(-c2cccc(Br)c2)nc1C#N	-0.304% (inactive)	–
O=C(/C=C/c1ccc(Cl)cc1)Nc1cccc([S+](=O)([O-])Nc2ccccc2F)c1	–	inactive
O=S(=O)(c1cccc(Br)c1)N1CCN(S(=O)(=O)c2ccc3c(c2)OCCO3)CC1	0.419% (inactive)	–
CNc1oc(-c2ccc3c(c2)OCCO3)nc1C#N	1.76% (inactive)	–
Nc1ccccc1C(=O)NCc1ccco1	4.95% (inactive)	–
NC(=O)C1CCN(c2ncc(-c3ccc(Br)cc3)s2)CC1	-4.62% (inactive)	–
CC(=O)Nc1sc2c(c1C(=O)O)CCNC2	1.07% (inactive)	–
Oc1cccc2cc(-c3ccncc3)cnc12	-6.39% (inactive)	–
Cc1cnc(-c2ccccc2CO)nc1NCc1ccc(-c2cccnc2)cc1	0.376% (inactive)	–
COc1ccc(C2Nc3ccccc3C(=O)N2Cc2ccccc2)cc1Oc1ccc(NC(C)=O)cc1 (stereo not given)	6.85% (inactive)	–
CCCCN(C)C(=O)Cn1nc(-c2cncnc2)ccc1=O	-0.916% (inactive)	–
COc1cccc(CCC(=O)NCCc2nc3ccccc3n2CCOc2ccc(C)cc2)c1	3.74% (inactive)	–
Cc1c(C(=O)O)[nH]c2c1C(=O)CCC2	-1.6% (inactive)	–
O=[S+]([O-])(/C=C/c1nc(Nc2cc(F)cc(F)c2)c2ncn(CC(F)F)c2n1)c1ccccc1	3.18% (inactive)	–
Cn1nnnc1Sc1ncnc2scc(I)c12	-9.98% (inactive)	–
O=S(=O)(c1ccc2c(c1)OCCCO2)N1CCN(S(=O)(=O)c2c(F)cccc2F)CC1	4.46% (inactive)	–
CCCCN(C)C(=O)Cn1nc(-c2ccc(C(F)(F)F)cc2)ccc1=O	-5.11% (inactive)	–
O=C(Cn1nc(-c2ccncc2)ccc1=O)NCCc1ccccc1	6.99% (inactive)	–
Nc1ccccc1OCCn1c(CCNC(=O)C2CCCCC2)nc2ccccc21	-2.75% (inactive)	–
